According to PubChem BioAssay AID1210 (NMMLSC, 2008):

What follows are compounds tested against Estrogen receptor beta (Homo sapiens) (UniProt Q92731) (assay: ERbeta ligand binders by competition, primary screen, cell-based, Cos7 ERbeta-GFP, flow cytometry (AID 1210;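 further: 0% = DMSO vehicle wells and 100% = complete loss of labeled estradiol signal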)). Conditions: fluorescent estrogen binding, ligand binding inhibition, at 0.1 µM, stronger effect = higher value.
Estrogen receptor beta (Homo sapiens), sequence (Q92731 whole entry, looked up): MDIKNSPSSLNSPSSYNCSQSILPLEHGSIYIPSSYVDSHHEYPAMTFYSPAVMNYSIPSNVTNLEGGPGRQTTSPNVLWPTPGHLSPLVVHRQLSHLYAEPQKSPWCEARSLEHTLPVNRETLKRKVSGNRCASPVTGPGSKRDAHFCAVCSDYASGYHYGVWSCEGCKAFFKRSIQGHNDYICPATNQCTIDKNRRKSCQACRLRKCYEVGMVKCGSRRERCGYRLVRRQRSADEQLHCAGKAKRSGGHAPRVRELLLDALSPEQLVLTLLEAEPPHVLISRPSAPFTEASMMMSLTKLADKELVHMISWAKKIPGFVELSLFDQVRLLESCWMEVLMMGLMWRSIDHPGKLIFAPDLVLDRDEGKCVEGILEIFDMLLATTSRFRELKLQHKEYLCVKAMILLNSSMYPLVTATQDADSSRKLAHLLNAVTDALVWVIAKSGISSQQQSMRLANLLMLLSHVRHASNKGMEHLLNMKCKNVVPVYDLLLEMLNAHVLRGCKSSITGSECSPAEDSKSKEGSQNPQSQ
With `CC(=O)c1ccc2c(c1)C1C(Cl)C(Sc3ccccc3[N+](=O)[O-])CC1C(c1ccccc1[N+](=O)[O-])N2` (centres undefined) the inhibition was 6%. Compound `Cc1ccc(S(=O)(=O)Cc2ccc(C(=O)N3CCC4(CC3)OCCO4)o2)cc1` has an inhibition of 7%. `CCOc1ccccc1N1C(=O)NC(=O)C(CCc2ccncc2)(CCc2ccncc2)C1=O` showed an inhibition of 35%. Work on `C[C@H]1CCC[C@@H](O)CCC/C=C/c2cc(O)cc(O)c2C(=O)O1` yielded an inhibition of 62%. For `O=C(O)c1cccc2c1NC(c1cccc([N+](=O)[O-])c1)C1CC(Sc3ccccc3[N+](=O)[O-])C(Cl)C21` (centres undefined), the inhibition was 11%. With `O=C(O)c1ccc2c(c1)C1C(Cl)C(Sc3ccccc3[N+](=O)[O-])CC1C(c1cccc([N+](=O)[O-])c1)N2` (centres undefined) the inhibition was 6%. In the case of `COc1ccc(Cn2c(N)c(C(=O)NCc3ccco3)c3nc4ccccc4nc32)cc1`, the inhibition is reported as 13%. With `CC(=O)c1ccc2c(c1)C1C(Cl)C(Sc3ccccc3[N+](=O)[O-])CC1C(c1ccccc1)N2` (centres undefined) the inhibition was 22%. `NC(=O)c1ccc(N=Nc2c(O)[nH]c(=O)[nH]c2=O)cc1` was tested, and the inhibition was 17%.
